# Bioassay records: PubChem BioAssay, National Center for Advancing Translational Sciences (NCATS)
# Luc counter – Counterscreen for Luciferase (Kinase-Glo TM) Inhibition; Luciferin 4-monooxygenase (Photuris pensylvanica), Q27757; Kinase-Glo luciferase, ATP luminescence, 8 min; Potency, µM (top dose mostly 38.3 µM), without a hit: at the top dose activity change, negative = inhibition, actives largely listed as inhibitors; 200,000 compounds, 0.28% hits; note: nearly all actives have a fitted effect of over 60% in size
#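 Inhibition of Kinase-Glo luciferase light generation was assessed at 10 uM ATP in pH 7.2 imidazole buffer, with luminescence measured after eight minutes at ambient temperature.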
# RORgamma inh – qHTS for inhibitors of ROR gamma transcriptional activity | AID 2551, 2010 | Nuclear receptor ROR-gamma (Mus musculus), P51450 | 310,000 compounds, 5.4% hits | Drosophila S2 Gal4-RORgamma UAS-luciferase reporter, 20 h | Potency, µM (titrated, usually from 53.6 µM), inactives show at the highest dose activity change, negative = inhibition, usual class: inhibitors; note: nearly all actives have a fitted effect of over 60% in size
# Target sequence (P51450 whole entry, looked up, the tested form may be a part): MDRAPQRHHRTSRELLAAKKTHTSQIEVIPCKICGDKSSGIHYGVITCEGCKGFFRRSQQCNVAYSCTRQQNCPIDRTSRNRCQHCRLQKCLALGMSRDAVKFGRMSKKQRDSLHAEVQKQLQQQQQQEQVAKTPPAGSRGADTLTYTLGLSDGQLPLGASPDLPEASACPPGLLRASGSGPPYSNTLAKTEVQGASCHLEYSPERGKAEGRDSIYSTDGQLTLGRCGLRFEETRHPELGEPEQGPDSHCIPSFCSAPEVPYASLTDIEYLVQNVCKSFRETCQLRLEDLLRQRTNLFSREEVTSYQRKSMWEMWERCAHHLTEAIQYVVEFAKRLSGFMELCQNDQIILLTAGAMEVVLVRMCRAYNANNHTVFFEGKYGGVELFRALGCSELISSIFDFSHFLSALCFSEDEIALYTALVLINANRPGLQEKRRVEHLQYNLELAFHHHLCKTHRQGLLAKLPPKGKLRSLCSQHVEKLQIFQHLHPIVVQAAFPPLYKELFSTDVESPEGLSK
#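 Schneider cells (Drosophila), stable Gal4 DBD–ROR gamma + UAS-luc; 1 hr cmpd preincubation; Cu2+ induction 700 uM final; 20 hr ambient; luminescence.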
# Gal4-VP16 FLuc – VP16 counterscreen qHTS for inhibitors of ROR gamma transcriptional activity | AID 2546, 2010 | 310,000 compounds, 3.5% hits | Drosophila S2 Gal4-VP16 UAS-luciferase, luminescence, 20 h | Potency, µM (top dose mostly 53.6 µM), without a hit: at the highest dose activity, negative = inhibition, usual class: inhibitors;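 note: Gal4-VP16 expression switched on by copper sulfate through the metallothionein promoter; nearly all actives have a fitted effect of over 50% in size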
# Numbers without * were called inactive; ? = inconclusive; · = no result given; [ ] = dose if it differs, or a comment. The list is not random: actives were taken first. Their share in the collection is about 6.2%. Calls come from the whole dose curve; as a rule, active = well fitted curve in the direction sought with a large enough effect; inconclusive = small, poorly fitted or top-dose-only effect, or another doubt; inactive = no such curve, though single readings can be large; an effect the other way counts as inactive or inconclusive. % is set by controls: 0 for no effect and ±100 for the full control effect; potency is the fitted concentration of half-maximal effect.
SMILES,Luc counter,RORgamma inh,Gal4-VP16 FLuc
S=C(Nc1ccccc1)Nc1cccc(Cl)c1Cl,6.0%,-43.2%,7.5%
Fc1ccccc1CNC(=S)NCc1ccc(Cl)cc1,·,7.94µM*,?
CC(=O)Nc1ccc(S(=O)(=O)N2CCN(C)CC2)cc1,20.9%,-29.9%,-0.5%
O=C(O)/C=C/c1ccc(S(=O)(=O)Nc2ccc(C(=O)NCC(=O)O)cc2)cc1,3.7%,7.5%,0.0%
Cc1ccc(C2=NC(C(F)(F)F)(C(F)(F)F)c3c(n(-c4ccc(F)cc4)c(=O)[nH]c3=O)N2)cc1,-0.4%,?,-12.4%
O=C(O)CCCC(=O)NCCCCc1ccccc1,5.8%,0.1%,-10.2%
O=C(CCl)N(Cc1ccccc1)c1ccccc1,6.0%,11.2µM*,?
COc1ccccc1CC(=O)NNS(=O)(=O)c1ccc([N+](=O)[O-])cc1,1.8%,-19.2%,-7.0%
O/N=C/Cc1[nH]c2ccccc2c1-c1ccccc1,·,-29.4%,1.3%
Cc1nnsc1C(=O)NC1CCCc2c1cnn2-c1ccc(F)cc1F (stereo unspecified),·,?,7.08µM*
O=C1NC(Cc2c[nH]c3ccccc23)C(=O)N1Cc1ccc(CN2C(=O)NC(Cc3c[nH]c4ccccc34)C2=O)cc1 (stereo unspecified),0.9%,0.4%,-9.0%
O=C(O)Cc1cc(C(=O)Nc2ccc(Br)cc2)sc1-c1ccccc1,2.7%,32.8%,-22.9%
CCCCC/C=C\C[C@@H](O)/C=C/C=C\CCC(=O)O,0.2%,4.3%,-2.1%
CN(Cc1cn(C)nc1-c1ccc(Oc2ccccc2)cc1)Cc1cnc2ccccn12,0.9%,10µM*,?
COc1ccc(C(=O)Nc2ccc(-c3ccc(C)o3)cc2)cc1S(=O)(=O)N1CCOCC1,1.1%,?,?
CCN(CC)CCN1C(=O)C(=O)/C(=C(/O)c2ccc3c(c2)CC(C)O3)C1c1ccc(OC)cc1 (stereo unspecified),·,3.9%,3.2%
CCC1NC(=S)NC(C)=C1C(=O)c1ccccc1 (stereo unspecified),3.3%,10µM*,-20.9%
O=C(COC(=O)c1ccccc1[N+](=O)[O-])c1ccc(C2CCCCC2)cc1,11.2µM*,15.0%,-1.9%
CC(C)N1CSC(=S)N(Cc2ccccc2)C1,7.7%,-11.9%,1.8%
c1ccc2[nH]c(NCCCc3cnc[nH]3)nc2c1,·,-16.4%,-12.8%
CC(C)(C)OC(=O)NCCCC[C@H](NC(=O)c1nc[nH]c1C(=O)NC1CCN(C(=O)OC(C)(C)C)CC1)C(=O)OC(C)(C)C,·,11.2µM*,?
COCCn1c(=O)c(-c2cc(F)cc(F)c2)nc2cnc(N3CCOCC3)nc21,·,-35.0%,-0.5%
CC(C)(C)NC(=O)c1ccc(NC(=O)c2ccccc2-c2ccccc2C(=O)O)cc1,·,?,-8.8%
CNC(=S)N/N=C/c1cn(Cc2ccc(F)cc2)c2ccccc12,-0.5%,0.891µM*,1.12µM*
Cc1ccc(CCC(=O)Nc2ccc(N(C)C)cc2)o1,·,0.562µM*,?
SMILES,Luc counter,RORgamma inh,Gal4-VP16 FLuc
C=C(C)COc1ccc(-c2nc(N)ncc2Oc2ccc(OC)cc2)c(O)c1,1.3%,9.5%,-25.1%
CCOc1ccc(S(=O)(=O)N2CCN=C2c2ccccc2)cc1,·,-14.1%,0.6%
COc1cccc2c(SCC(=O)N/N=C/c3ccc(O)cc3O)cc(C)nc12,1.0%,?,2.1%
Cc1nc(SC2C=CS(=O)(=O)C2)n[nH]1 (stereo unspecified),-2.6%,-14.0%,11.1%
COc1ccccc1C1=Nn2c(nnc2-c2ccccc2C)SC1,·,?,-12.1%
COc1cccc(NC(=S)N(CCc2c(C)[nH]c3ccc(C)cc23)Cc2cccs2)c1,0.7%,-4.1%,?
O=C(Nc1nnc(-c2ccc(Cl)cc2)o1)C1=COCCO1,-2.2%,2.51µM*,1.78µM*
Cc1[nH]n(-c2nc(-c3ccc(Cl)cc3)cs2)c(=O)c1N=Nc1ccc(O)cc1,-1.8%,10.4%,-5.0%
COc1ccccc1N1C(=NC(=O)C(C)Oc2ccccc2)SC2CS(=O)(=O)CC21 (stereo unspecified),·,5.3%,-2.0%
CCCn1c(=O)c(C(=O)NCCc2ccccc2)c(O)c2ccccc21,·,-73.2%,?
CC(=O)NC(=S)NNC(=O)C(c1ccccc1)c1ccccc1,-0.4%,6.31µM*,-5.9%
Cc1ccc(C2CC(c3ccco3)n3ncnc3N2)cc1 (stereo unspecified),2.0%,-26.8%,10.5%
CC(/C=C/c1ccco1)=N/NC(=O)c1ccccc1Cl,-5.6%,?,?
CCOC(=O)C(=O)Nc1ccc(Oc2ccccc2)cc1,-8.2%,4.1%,-4.5%
CC(C)(C)c1cc(C(=S)N2CCCC2)cc(C(C)(C)C)c1O,·,6.31µM*,5.01µM*
CC(=O)c1ccccc1NC(=O)COC(=O)/C(=C/c1ccccc1)n1nnnc1C,·,?,-27.3%
Cc1ccc(S(=O)(=O)NC(=O)NCCc2ccccc2)cc1,-6.1%,1.4%,-23.0%
COCCNC(=O)CSc1nc2ccc(N3CCOCC3)cc2c(=O)n1CCc1ccccc1,-1.9%,3.55µM*,?
O=C(CSCc1ccc(Br)cc1)NCCc1ccccc1,·,-0.6%,0.9%
O=[N+]([O-])c1cc(Cl)c(O)c2ncccc12,1.8%,0.708µM*,1.26µM*
CCc1ccc(C(O)(c2ccccc2OC)C(CN2CCOCC2)c2ccccc2)cc1 (stereo unspecified),-0.2%,11.8%,-5.1%
COc1cc(C(C[N+](=O)[O-])c2c(-c3ccccc3)cc3ccccn23)cc(OC)c1OC (stereo unspecified),5.9%,?,?
CN1C2CCC1CC(NC(=O)CSCc1ccc(Cl)cc1Cl)C2 (stereo unspecified),·,18.8%,3.0%
Cc1ccc(/C=C/C(=O)NC(=S)N2CCN(C)CC2)cc1,-2.2%,14.1µM*,12.6µM*
CCCOC(=O)c1ccc(Oc2cn[nH]c2-c2ccc(OC)cc2O)cc1,-0.2%,10µM*,22.4µM*
Cc1cc(C(=O)N/N=C/c2ccc(-c3ccc(C)c(Cl)c3)o2)n[nH]1,·,?,-10.4%
COc1cccc(Nc2ncc3ncc(=O)n(C[C@H]4CCCO4)c3n2)c1,·,-32.6%,11.2µM*
CCC(C(=O)N1CCOCC1)n1nc(C)c2sc3ccccc3c2c1=O (stereo unspecified),·,1.0%,1.1%
